# Compound: Nc1ncnc2c1ncn2[C@@H]1O[C@H](COP(=O)(O)OP(=O)(O)OP(=O)(O)O)[C@@H](O)[C@H]1O [adenosine 5'-triphosphate]
# Assay: log2 fold change of tryptic peptide abundance, ligand vs vehicle (limited proteolysis) (log2 ratio); higher = more trypsin-susceptible (destabilized)
# Conditions: ligand concentration: 5 mM; sample: E. coli desalted lysate; replicate design: treated before aliquoting
# Method: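 HT-PELSA: desalted E. coli K-12 BW25113 lysate (with 12 mM MgCl2) incubated with 5 mM ATP (pH 7) or water for 30 min at 25 C, then a 4 min trypsin pulse at 22 C. Peptides were quantified by DIA-MS (4 replicates). Value is the peptide log2 fold change (treated/control); negative = stabilized. Scale: negative = ligand-stabilized region.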
# 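Further: lysate desalted by size exclusion to strip endogenous ATP, peptide intensities built from DIA-NN precursor signals, and peptides missing any value discarded before comparison.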
# Chain of UniProt P77316 (P77316 whole entry): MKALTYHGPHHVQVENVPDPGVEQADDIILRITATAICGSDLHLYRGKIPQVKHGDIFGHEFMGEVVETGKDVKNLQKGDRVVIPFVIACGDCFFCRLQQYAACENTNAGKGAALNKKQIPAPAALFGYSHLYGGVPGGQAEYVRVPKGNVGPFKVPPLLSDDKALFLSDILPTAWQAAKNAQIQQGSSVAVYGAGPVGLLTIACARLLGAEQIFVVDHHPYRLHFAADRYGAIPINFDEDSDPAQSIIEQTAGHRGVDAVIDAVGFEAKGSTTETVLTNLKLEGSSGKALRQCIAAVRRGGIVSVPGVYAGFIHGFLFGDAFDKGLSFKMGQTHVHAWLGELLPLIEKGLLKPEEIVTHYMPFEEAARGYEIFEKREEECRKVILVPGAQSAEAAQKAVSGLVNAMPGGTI
# Chain of UniProt P00893 (P00893 whole entry): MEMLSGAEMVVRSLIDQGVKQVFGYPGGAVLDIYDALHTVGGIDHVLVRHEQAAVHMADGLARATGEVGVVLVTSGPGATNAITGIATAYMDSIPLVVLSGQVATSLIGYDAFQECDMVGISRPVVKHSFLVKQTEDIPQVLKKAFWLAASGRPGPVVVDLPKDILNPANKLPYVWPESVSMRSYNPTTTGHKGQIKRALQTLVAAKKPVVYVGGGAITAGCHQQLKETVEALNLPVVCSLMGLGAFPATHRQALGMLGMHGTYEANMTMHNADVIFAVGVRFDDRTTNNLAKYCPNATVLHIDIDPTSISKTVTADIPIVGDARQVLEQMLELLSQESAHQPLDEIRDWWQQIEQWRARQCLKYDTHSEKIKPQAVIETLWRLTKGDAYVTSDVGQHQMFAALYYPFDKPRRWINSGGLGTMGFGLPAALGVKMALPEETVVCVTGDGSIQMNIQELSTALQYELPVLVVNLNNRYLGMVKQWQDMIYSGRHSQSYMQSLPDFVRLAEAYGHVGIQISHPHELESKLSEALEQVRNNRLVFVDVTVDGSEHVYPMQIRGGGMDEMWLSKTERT
# Chain of UniProt P19323 (P19323 whole entry): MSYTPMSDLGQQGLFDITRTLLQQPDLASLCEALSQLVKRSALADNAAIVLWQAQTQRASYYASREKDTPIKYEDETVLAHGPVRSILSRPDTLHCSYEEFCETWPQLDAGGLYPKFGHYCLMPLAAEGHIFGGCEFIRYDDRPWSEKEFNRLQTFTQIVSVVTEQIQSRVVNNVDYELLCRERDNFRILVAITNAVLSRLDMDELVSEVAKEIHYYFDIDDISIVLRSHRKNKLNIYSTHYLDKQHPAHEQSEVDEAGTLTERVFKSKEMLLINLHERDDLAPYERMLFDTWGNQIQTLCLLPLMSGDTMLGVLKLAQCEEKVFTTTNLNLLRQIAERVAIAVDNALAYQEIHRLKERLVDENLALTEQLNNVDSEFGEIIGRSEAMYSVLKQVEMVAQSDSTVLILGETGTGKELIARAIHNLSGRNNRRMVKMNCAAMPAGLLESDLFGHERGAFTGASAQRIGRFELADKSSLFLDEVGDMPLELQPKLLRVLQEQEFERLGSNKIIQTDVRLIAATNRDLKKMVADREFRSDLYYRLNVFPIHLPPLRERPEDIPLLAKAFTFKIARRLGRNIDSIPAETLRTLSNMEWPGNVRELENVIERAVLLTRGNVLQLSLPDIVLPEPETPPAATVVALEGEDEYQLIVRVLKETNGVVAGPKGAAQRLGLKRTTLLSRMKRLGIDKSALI
# Chain of UniProt P07014 (P07014 whole entry): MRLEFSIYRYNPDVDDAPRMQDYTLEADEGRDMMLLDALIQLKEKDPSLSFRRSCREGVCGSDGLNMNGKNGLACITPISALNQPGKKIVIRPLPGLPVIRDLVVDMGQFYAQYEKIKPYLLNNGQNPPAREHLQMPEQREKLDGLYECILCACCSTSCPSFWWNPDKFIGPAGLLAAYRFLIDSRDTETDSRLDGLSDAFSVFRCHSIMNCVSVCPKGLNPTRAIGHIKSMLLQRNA
# Chain of UniProt P04693 (P04693 whole entry): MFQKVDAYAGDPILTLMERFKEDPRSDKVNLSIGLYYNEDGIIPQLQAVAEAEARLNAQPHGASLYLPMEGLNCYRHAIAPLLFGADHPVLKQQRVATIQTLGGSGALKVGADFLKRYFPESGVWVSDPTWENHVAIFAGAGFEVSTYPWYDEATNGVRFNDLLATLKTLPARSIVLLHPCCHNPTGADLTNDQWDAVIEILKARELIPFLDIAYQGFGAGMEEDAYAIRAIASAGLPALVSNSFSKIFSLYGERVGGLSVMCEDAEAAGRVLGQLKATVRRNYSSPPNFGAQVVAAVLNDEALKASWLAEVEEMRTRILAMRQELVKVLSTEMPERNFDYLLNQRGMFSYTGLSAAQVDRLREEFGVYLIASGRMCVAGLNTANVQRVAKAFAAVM
# Chain of UniProt P00887 (P00887 whole entry): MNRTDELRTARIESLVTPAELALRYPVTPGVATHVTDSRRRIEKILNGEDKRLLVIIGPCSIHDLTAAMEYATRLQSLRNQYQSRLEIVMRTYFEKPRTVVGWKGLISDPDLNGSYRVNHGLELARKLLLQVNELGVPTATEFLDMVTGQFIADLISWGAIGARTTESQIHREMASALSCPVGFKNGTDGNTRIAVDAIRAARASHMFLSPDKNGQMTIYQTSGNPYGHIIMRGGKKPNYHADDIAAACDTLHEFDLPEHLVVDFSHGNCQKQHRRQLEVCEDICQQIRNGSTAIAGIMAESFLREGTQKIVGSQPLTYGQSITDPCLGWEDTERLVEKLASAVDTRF
# Chain of UniProt P33593 (P33593 whole entry): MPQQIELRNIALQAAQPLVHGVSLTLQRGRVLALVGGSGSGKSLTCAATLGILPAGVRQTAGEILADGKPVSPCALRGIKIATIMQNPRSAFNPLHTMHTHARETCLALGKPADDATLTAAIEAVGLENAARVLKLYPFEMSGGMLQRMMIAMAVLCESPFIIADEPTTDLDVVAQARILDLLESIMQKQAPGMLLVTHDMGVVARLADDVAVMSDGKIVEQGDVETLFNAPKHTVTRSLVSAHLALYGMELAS
# Chain of UniProt P14081 (P14081 whole entry): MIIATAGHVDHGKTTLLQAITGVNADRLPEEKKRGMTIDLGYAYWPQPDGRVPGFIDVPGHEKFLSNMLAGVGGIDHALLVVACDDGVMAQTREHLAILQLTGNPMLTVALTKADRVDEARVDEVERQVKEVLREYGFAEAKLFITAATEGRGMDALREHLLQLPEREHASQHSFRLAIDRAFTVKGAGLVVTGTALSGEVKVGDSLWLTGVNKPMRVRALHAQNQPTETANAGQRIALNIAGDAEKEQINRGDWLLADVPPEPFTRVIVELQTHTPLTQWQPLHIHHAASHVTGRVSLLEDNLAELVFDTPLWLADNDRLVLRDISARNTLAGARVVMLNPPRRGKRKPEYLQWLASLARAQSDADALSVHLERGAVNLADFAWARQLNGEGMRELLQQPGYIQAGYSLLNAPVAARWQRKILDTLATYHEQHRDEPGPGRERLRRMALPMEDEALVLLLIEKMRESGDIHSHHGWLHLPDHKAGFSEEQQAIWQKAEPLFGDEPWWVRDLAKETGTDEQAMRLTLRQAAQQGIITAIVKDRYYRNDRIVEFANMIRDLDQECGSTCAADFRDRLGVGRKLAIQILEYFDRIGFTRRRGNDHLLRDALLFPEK
# Chain of UniProt P0AFZ1 (P0AFZ1 whole entry): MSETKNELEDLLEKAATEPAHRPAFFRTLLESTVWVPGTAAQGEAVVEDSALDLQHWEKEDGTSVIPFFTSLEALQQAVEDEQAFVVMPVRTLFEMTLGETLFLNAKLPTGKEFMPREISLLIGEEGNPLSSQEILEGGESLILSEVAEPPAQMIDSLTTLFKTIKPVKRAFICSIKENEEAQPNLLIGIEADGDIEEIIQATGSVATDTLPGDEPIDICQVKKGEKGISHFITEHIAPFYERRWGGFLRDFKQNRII
# Chain of UniProt P03024 (P03024 whole entry): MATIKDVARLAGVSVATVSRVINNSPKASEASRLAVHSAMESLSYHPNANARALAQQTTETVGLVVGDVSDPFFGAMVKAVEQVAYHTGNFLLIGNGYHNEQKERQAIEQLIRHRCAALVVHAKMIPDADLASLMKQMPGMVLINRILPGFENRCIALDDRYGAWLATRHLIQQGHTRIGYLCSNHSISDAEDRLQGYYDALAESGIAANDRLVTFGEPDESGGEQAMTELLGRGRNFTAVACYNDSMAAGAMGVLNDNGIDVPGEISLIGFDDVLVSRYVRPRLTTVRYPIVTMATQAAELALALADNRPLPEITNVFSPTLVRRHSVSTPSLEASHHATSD
# Chain of UniProt P15640 (P15640 whole entry): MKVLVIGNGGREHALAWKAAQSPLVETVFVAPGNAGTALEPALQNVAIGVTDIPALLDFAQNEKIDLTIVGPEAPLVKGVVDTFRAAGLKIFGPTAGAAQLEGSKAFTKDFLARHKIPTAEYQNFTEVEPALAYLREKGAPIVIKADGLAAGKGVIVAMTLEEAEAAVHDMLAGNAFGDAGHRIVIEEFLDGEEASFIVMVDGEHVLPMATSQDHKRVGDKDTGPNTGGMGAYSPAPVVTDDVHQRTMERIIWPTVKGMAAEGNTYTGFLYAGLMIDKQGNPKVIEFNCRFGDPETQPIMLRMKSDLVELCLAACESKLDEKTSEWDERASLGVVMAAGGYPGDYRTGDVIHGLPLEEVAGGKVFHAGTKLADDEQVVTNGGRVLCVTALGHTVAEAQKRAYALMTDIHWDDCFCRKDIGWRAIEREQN
row,Target,log2 fold change
1,"UniProt P77316 (peptide sequence: HGDIFGHEFMGEVVETGKDVK, peptide start residue: 54)",-0.836
2,"UniProt P0AFZ1 (peptide sequence: NELEDLLEK, peptide start residue: 6)",0.67
3,"UniProt P33593 (peptide sequence: VLALVGGSGSGK, peptide start residue: 31)",-0.833
4,"UniProt P19323 (peptide sequence: ELENVIER, peptide start residue: 600)",-0.833
5,"UniProt P00893 (peptide sequence: HSQSYMQSLPDFVR, peptide start residue: 493)",0.316
6,"UniProt P15640 (peptide sequence: TSEWDER, peptide start residue: 323)",-1.28
7,"UniProt P03024 (peptide sequence: HSVSTPSLEASHHATSD, peptide start residue: 327)",0.482
8,"UniProt P00887 (peptide sequence: YPVTPGVATHVTDSRR, peptide start residue: 25)",-0.488
9,"UniProt P04693 (peptide sequence: HAIAPLLFGADHPVLKQQR, peptide start residue: 77)",0.961
10,"UniProt P14081 (peptide sequence: EHLLQLPER, peptide start residue: 159)",-1.29
11,"UniProt P07014 (peptide sequence: IVIRPLPGLPVIR, peptide start residue: 89)",0.248
